Screens as filed in PubChem.
Shown are actives, neighbours in structure and some others; about 2.9% of the full set was active somewhere.
D3 antag: antagonists of human D3 dopamine receptor. max response, negative = inhibition, %. D3R cells, DiscoveRx beta-arrestin luminescence, antagonist mode; stronger effect = lower value. P35462. 2.5% of 360,000 active; in the data active = max response below about -50%; inconclusive = no clear call, values can overlap the other calls
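Cells plated overnight at 1500 cells/well, then exposed to library compounds with dopamine controls for 90 minutes at 37 degrees C. DiscoveRx reagent added for 30–60 minutes at room temperature; luminescence read, quantitative HTS format.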
D3 ag: agonists of human D3 dopamine receptor; D3R DiscoveRx beta-arrestin cells, luminescence, 90 min; max activation, %; 0.58% of 410,000 active; AID 652048; in the data active = max activation above about 30%
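Agonist-mode cell screen: cells plated at 1500/well and incubated overnight at 37 °C, then exposed to library compounds for 90 min at 37 °C. Detection reagent was added for 30–60 min at room temperature, and luminescence was read.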
TRPML1 inh: blocks the human TRPML1 channel; AID 624415; Q9GZU1; activity change, negative = inhibition, % (test concentration not listed); TRPML1-inducible cells, Ca2+ dye fluorescence, FDSS; stronger effect = lower value; inhibition of EC80 agonist-evoked calcium signal; 0.02% of 390,000 active; in the data active = activity change below about -50%; inconclusive = between about -30% and that limit;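 note: stimulus is agonist 54-4 at its EC80 concentration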
Target sequence (Q9GZU1 whole entry, looked up): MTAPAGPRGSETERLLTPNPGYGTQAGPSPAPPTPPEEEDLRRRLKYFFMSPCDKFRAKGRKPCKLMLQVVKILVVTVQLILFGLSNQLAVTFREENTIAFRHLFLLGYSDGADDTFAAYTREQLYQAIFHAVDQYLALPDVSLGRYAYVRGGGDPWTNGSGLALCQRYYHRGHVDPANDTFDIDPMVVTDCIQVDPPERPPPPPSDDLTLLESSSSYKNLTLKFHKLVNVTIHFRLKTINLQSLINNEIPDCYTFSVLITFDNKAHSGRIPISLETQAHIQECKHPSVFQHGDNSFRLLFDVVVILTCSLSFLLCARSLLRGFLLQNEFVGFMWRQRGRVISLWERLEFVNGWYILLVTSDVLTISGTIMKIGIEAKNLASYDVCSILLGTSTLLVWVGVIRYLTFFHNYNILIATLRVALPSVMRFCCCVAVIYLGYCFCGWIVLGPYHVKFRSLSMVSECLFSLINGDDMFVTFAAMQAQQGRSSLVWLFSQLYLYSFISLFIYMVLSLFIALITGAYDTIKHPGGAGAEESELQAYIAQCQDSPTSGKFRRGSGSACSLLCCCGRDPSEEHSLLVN
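TRPML1-DL cells, Tet-induced overnight (~16 h, 37 °C) at 1,500 cells/well, were loaded with Ca8 no-wash dye plus quencher for 45-90 min at room temperature. Compounds were pinned during FDSS kinetic reading; agonist 54-4 at EC80 (4 uM final) then added.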
TRPML1 agonist: agonists of human TRPML1 channel. Q9GZU1. AID 624414. TRPML1-expressing cells, Ca2+ dye fluorescence, FDSS. 0.12% of 410,000 active. activation, % (test concentration not listed); in the data active = activation above about 50%; inconclusive = mostly about 30% to 49%
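Tetracycline-induced TRPML1-DL cells are seeded and incubated overnight before loading with a no-wash Ca2+ dye and quencher. Agonist activity is taken from the 110 s fluorescence read following compound pin-transfer on an FDSS, before EC80 54-4 challenge.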
Large screens that a line does not name were inactive.

COc1cccc(C(=O)NCCS(=O)(=O)N2CCCCC2)c1	none
COCCN=c1scc(-c2cccs2)n1/N=C/c1ccc(O)c(O)c1O	D3 ag 90
COc1ccc(Br)cc1[C@H]1[C@@H]2C=CCC[C@@]2(C)C(=O)N1Cc1ccccc1	D3 antag -55
CCCCn1cc(S(=O)(=O)c2ccc(C)c(C)c2)c(=O)c2cc(F)c(N(CC)CC)cc21	none (no result: D3 antag)
CCCCNC(=O)c1sc(=S)n2c1[nH]c(=O)c1ccccc12	D3 antag -50
CCCCOc1ccc(S(=O)(=O)NCc2csc(-c3ccc(OC)cc3)n2)cc1	none (no result: D3 antag)
COc1ccc(NC(=O)Cn2cnc3c(nc4n3CCCCC4)c2=O)c(OC)c1	none (no result: D3 antag)
COc1ccc(CCn2c3c(c(=O)[nH]c2=S)CN(CC(C)C)CN3)cc1OC	none (no result: D3 antag, D3 ag, TRPML1 inh)
CSc1ccc(C2c3[nH]c4ccccc4c3CCN2C(=O)CCC2CCCC2)cc1 (configuration not stated)	none (no result: D3 antag)
COc1ccccc1N1CCN(CCCCOc2c(OC)cccc2OC)CC1	D3 antag -108
COc1cc(/C=C(/C(=O)c2cccs2)c2nc3ccccc3[nH]2)cc(OC)c1O	D3 antag -100
Cc1ccc(-c2csc3ncnc(Sc4nnnn4-c4ccccc4)c23)cc1	none (no result: D3 antag, D3 ag, TRPML1 inh)
CCOc1ccc(CN2CCN(Cc3cccc4c3OCO4)CC2CCO)cc1 (configuration not stated)	D3 antag -61
COc1cc(NC(=O)CCc2c(C)nc3nc(-c4cc(OC)cc(OC)c4)nn3c2C)cc(OC)c1	none (no result: D3 antag)
COc1ccc(Cl)cc1NC(=O)CN(C)C(=O)c1ccc(N2CCCCCC2)c([N+](=O)[O-])c1	none
CCN(c1ccccc1)S(=O)(=O)c1nnc(NC(=O)CC(C)C)s1	D3 antag -66
Cc1ccc(S(=O)(=O)N(Cc2nc(-c3cccc(C)c3)no2)C2CCCCC2)cc1	none (no result: D3 antag)
CCN(CC)c1ccc(/C=C(\C#N)C(=O)c2ccc(Br)cc2)cc1	TRPML1 agonist 79
O=C(COC(=O)C1CCN(S(=O)(=O)c2ccccc2C(F)(F)F)CC1)NCc1ccc(F)cc1	D3 ag 257
Cc1ccc(N=Cc2c(O)n(-c3ccc4c(c3)OCO4)c(=O)c3ccccc23)cc1	D3 antag -59
COc1ccc(C(=O)C2CCCN(C/C=C/c3ccccc3OC)C2)c(OC)c1 (configuration not stated)	D3 antag -72
CN(CC(=O)Nc1cccc(C(F)(F)F)c1)Cc1ccccc1	D3 antag -54
CSCCC(NC(=O)c1cccc(S(=O)(=O)N2CCOCC2)c1)C(=O)Nc1ccc(F)cc1 (configuration not stated)	none
O=S(=O)(c1ccc2c(c1)OCO2)N1CCN(c2nc(-c3cccs3)nc3ccccc23)CC1	none (no result: D3 antag, D3 ag, TRPML1 inh)
Cc1ccc(C(C)C)c(OCCNC(=O)c2cncc(Br)c2)c1	D3 antag -52
CC[C@H](C)[C@H](N)C(=O)O	none (no result: D3 antag, TRPML1 inh, TRPML1 agonist)
O=C(NCCCCc1ccccc1)C1CC(c2ccc(C(F)(F)F)cc2)=NO1 (configuration not stated)	D3 ag 58
Cc1cc(NCc2ccccc2)nc2ccccc12	D3 antag -57
CCOc1cccc(C(=O)Nc2c(C(=O)c3ccc(OC)cc3)oc3ccccc23)c1	D3 ag 33 (no result: D3 antag)
C[n+]1c(/C=C/c2ccnc3ccccc23)cc(/C=C/c2ccnc3ccccc23)c2ccccc21	none (no result: D3 antag, D3 ag, TRPML1 inh)
O=C1O[C@@H](c2ccccc2)C[C@@H](O)[C@H](O)CCCc2ccccc21	D3 antag -54.6 (no result: TRPML1 inh)
S=C(N/N=C1\C2CN3CCN(C2)CC1(c1ccccc1)C3)Nc1ccccc1	none
Cc1cccc(S(=O)Cc2ccc(C(=O)NC3CCN(Cc4ccccc4)CC3)o2)c1 (configuration not stated)	D3 antag -67
Fc1ccc(OCCCCCCN2CCCC2)cc1	none
Cn1nccc1C(=O)NC1CCN(Cc2ccccc2)CC1	D3 antag -80
Cc1cccc(Nc2nc(N)c([N+](=O)[O-])c(N3CCN(C)CC3)n2)c1	D3 antag -64
CCOc1ccc(C2=C(C(=O)CC)Sc3nncn3N2C(=O)CC)cc1	none (no result: D3 antag)
CN1CCCN(c2cc(-c3ccc4ccccc4c3)nc3ccnn23)CC1	D3 antag -67 (no result: TRPML1 inh)
CCN(CC)c1ccc(/C=C/c2cc(Cl)nc3ccccc23)cc1	none (no result: D3 antag, D3 ag, TRPML1 inh)
COc1ccc(/C=C/c2ccccc2)cc1[C@H]1[C@H]2C=CC[C@@H](C)[C@@H]2C(=O)N1Cc1ccccc1	D3 antag -53
Cc1cccc(C)c1-n1nnnc1C(c1cccc2ccccc12)N1CCN(C/C=C/c2ccccc2)CC1 (configuration not stated)	D3 antag -107 (no result: TRPML1 inh)
CCn1c(SCC(=O)NCc2ccco2)nnc1-c1cccc(N(C)C)c1	none (no result: D3 antag, D3 ag, TRPML1 inh)
